Measured values from PubChem BioAssay.
Activity calls are given as the source filed them.

Columns and labels:
Albumin (Bos taurus) = Albumin (Bos taurus) (UniProt P02769); assay: compounds binding labelled BSA control protein – biochemical, small-molecule microarray, Alexa647 label, 635/667 nm fluorescence, artefact control for SMM control protein annotation, profiling panel (AID 1118); conditions: BSA-A647 binding, fluorescence 635 nm, higher = more signal;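 further: score merges 667 nm emission intensity and signal-to-noise per printed compound spot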
Albumin (Bos taurus), sequence (P02769 whole entry, looked up): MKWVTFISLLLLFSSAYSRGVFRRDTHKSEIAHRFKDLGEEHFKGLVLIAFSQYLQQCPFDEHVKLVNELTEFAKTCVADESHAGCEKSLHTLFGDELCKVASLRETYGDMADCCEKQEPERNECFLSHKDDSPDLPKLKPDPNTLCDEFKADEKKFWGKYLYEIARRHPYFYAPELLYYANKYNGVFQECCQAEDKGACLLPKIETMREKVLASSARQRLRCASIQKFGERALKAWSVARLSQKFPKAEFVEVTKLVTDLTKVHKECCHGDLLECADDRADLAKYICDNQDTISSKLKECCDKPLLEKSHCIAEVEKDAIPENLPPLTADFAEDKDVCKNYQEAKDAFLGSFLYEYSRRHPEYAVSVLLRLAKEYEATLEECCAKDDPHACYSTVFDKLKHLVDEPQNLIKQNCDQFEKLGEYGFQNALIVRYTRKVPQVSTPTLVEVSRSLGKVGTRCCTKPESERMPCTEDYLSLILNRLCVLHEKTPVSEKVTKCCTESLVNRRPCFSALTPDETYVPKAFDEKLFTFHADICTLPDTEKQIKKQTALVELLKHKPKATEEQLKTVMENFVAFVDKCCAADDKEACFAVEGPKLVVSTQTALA

[1] = probe aXIP binding to arrayed compounds – biochemical, NeuroSMM set, 635/667 nm fluorescence, primary screen (AID 1119); conditions: small-molecule microarray, higher = more signal, called active from +8 up or from −8 down;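 further: probe is the protein aXip251-270 applied at 1 µg/mL to compound-printed slides; binding of probe to printed compounds measured as 667 nm fluorescence plus signal to noise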
[2] = probe aNOTCH3 binding on compound microarray – biochemical, small-molecule microarray, 635/667 nm fluorescence, primary screen (AID 1120); conditions: higher = more signal;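 further: probe is a biotin-tagged antibody raised against NOTCH3 rather than NOTCH3 protein; score merges spot fluorescence near 667 nm with spot signal to noise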
[3] = probe aNOTCH2 binding on compound microarray – biochemical, small-molecule microarray, 635/667 nm fluorescence, primary screen (AID 1121); conditions: higher = more signal;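 further: score merges feature fluorescence read at 667 nm with its signal to noise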
[4] = molecular target: Carbonic anhydrase 2 (Homo sapiens) (UniProt P00918); assay: compounds binding carbonic anhydrase 2 – biochemical, small-molecule microarray, Alexa647-labelled CAII, profiling panel (AID 1122); conditions: CAII-A647 binding fluorescence, higher = more signal
[5] = COS7 lysate on small-molecule microarray, probe aHis, 635 nm (AID 1123); conditions: COS7 cell lysate, fluorescence, higher = more signal;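 further: z-score combines 667nm fluorescence intensity with signal-to-noise per printed compound spot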
[6] = probe aLAP1 signal on lysate-treated microarray – cell lysate, small-molecule microarray, COS7 lysate, primary screen (AID 1124); conditions: probe aLAP1, fluorescence, higher = more signal;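 further: lysate comes from COS7 cells expressing LAP1 and is applied at 0.3 µg/mL; score merges spot fluorescence near 667 nm with signal-to-noise over triplicate slides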
Sam68 (KHDRBS1) = assay: compounds binding KHDRBS1 protein – biochemical, small-molecule microarray, 635 nm fluorescence, primary screen (AID 1125); conditions: higher = more signal;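 further: score merges 667 nm channel intensity with signal to noise over triplicate slides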
[7] = tested on: Chordin-like protein 2 (CHRDL2); assay: compounds binding chordin-like 2 – biochemical, small-molecule microarray, 635 nm fluorescence, primary screen (AID 1126); conditions: fluorescence 635 nm, higher = more signal;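 further: printed compound slides probed with Chrdl2 protein at 4 µg/mL for 1 h at 4 C; score merges 667 nm emission intensity with signal to noise over three replicate slides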
[8] = molecular target: Concanavalin-A (Canavalia ensiformis) (UniProt P02866); assay: compounds binding concanavalin A lectin – biochemical, small-molecule microarray, Alexa647 label, 635 nm, artefact control for SMM control protein annotation, primary screen (AID 1127); conditions: ConA-A647 binding fluorescence, higher = more signal;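 further: z combines 667 nm emission intensity with signal-to-noise across three replicate slides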
Concanavalin-A (Canavalia ensiformis), sequence (P02866 whole entry, looked up): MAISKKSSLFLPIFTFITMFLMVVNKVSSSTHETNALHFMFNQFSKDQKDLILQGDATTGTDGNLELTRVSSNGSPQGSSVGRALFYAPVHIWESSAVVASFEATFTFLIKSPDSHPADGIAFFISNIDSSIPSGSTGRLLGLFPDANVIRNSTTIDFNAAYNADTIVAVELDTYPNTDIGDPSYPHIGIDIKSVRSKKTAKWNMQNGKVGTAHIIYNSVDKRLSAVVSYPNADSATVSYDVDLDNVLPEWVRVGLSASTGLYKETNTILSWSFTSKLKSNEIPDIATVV

[9] = compounds binding Alexa647 anti-His antibody – biochemical, small-molecule microarray, 635 nm fluorescence, artefact control for SMM control protein annotation, primary screen (AID 1128); conditions: higher = more signal;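 further: score merges feature fluorescence with signal-to-noise for each printed compound spot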
[10] = tested on: Human papillomavirus type 1a E7 protein (residues 1-88); assay: HPV1a E7 small-molecule binders, primary screen, biochemical, small-molecule microarray, residues 1-88, 635 nm (AID 1129); conditions: small-molecule microarray binding, fluorescence 635 nm; higher = more signal
[11] = molecular target: Focal adhesion kinase 1 (Homo sapiens) (UniProt Q05397); assay: PTK2 protein binding on printed compound slides – biochemical, small-molecule microarray, 635/667 nm fluorescence, BSA, DTT, primary screen (AID 1130); conditions: 635 nm fluorescence, higher = more signal;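 further: composite of spot emission at 667 nm and signal to noise over triplicate slides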
Focal adhesion kinase 1 (Homo sapiens), sequence (Q05397 whole entry, looked up): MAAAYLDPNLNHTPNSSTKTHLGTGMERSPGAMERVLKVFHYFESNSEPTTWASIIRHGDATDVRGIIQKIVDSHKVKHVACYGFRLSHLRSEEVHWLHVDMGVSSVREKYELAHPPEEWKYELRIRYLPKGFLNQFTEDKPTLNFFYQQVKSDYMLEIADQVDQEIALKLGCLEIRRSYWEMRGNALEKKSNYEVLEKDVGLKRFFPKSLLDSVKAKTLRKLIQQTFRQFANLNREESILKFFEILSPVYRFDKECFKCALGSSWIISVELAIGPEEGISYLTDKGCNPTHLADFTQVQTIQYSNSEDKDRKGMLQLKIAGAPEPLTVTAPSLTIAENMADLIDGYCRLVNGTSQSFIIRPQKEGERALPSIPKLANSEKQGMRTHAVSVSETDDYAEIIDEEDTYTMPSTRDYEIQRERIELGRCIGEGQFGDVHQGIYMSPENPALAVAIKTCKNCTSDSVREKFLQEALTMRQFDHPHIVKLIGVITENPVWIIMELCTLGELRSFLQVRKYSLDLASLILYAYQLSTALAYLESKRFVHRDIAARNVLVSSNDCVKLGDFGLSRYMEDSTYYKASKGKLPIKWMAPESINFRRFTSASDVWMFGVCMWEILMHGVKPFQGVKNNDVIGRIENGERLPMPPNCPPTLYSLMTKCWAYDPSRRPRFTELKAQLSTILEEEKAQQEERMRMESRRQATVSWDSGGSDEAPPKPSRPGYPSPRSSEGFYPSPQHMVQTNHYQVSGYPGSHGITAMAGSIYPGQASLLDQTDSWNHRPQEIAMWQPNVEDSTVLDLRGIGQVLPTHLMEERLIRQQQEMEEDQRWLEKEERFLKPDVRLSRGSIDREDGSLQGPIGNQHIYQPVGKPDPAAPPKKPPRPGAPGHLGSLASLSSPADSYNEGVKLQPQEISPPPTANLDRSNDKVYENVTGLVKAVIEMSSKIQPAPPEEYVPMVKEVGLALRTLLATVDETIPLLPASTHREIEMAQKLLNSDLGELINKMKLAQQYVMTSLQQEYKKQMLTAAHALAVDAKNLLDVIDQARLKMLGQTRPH

[12] = tested on: Fibrinogen (Alexa647-labelled); assay: Alexa647-fibrinogen binding to printed small molecules – biochemical, small-molecule microarray, 635/667 nm fluorescence, artefact control for SMM control-protein annotation, profiling panel (AID 1131); conditions: fibrinogen-A647 binding fluorescence, higher = more signal;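 further: z-score merges 667 nm fluorescence with per-spot signal-to-noise over triplicate slides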
[13] = molecular target: Follistatin (Homo sapiens) (UniProt P19883); assay: FST protein binding to printed compounds – biochemical, small-molecule microarray, 635/667 nm fluorescence, primary screen (AID 1132); conditions: 635 nm fluorescence, higher = more signal
Follistatin (Homo sapiens), sequence (P19883 whole entry, looked up): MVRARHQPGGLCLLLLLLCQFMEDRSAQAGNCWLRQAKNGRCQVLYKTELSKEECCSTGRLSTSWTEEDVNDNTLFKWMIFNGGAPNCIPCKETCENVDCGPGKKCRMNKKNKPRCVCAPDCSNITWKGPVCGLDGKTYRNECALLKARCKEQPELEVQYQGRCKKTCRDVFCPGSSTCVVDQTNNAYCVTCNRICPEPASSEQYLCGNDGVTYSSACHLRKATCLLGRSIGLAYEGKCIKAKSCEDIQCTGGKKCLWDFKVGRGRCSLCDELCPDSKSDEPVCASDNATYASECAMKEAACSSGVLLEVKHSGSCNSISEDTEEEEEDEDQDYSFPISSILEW

[14] = molecular target: Fibroblast growth factor 2 (Homo sapiens) (UniProt P09038); assay: basic fibroblast growth factor binding to printed compounds – biochemical, small-molecule microarray, 635/667 nm fluorescence, primary screen (AID 1133); conditions: FGF2, fluorescence 635/667, higher = more signal
Fibroblast growth factor 2 (Homo sapiens), sequence (P09038 whole entry, looked up): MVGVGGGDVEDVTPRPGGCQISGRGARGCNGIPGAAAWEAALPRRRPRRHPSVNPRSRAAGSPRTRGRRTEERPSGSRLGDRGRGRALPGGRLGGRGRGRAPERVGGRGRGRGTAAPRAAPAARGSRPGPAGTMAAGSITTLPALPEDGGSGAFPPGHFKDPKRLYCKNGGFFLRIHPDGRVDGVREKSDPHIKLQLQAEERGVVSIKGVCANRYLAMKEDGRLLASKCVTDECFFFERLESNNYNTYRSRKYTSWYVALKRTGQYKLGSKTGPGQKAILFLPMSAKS

[15] = JC-1 mitochondrial potential readout, lung cancer cells – cell-based, A549, JC-1 fluorescence, basal, 24 h, 100 nL, profiling panel (AID 1138); conditions: higher = more signal;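 further: A549 lung adenocarcinoma cells under basal conditions with no added stimulus; test concentration not given here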
Lefty1 = Lefty1 protein binding to printed compounds – biochemical, small-molecule microarray, 635/667 nm fluorescence, primary screen (AID 1139); conditions: fluorescence 635/667, higher = more signal
[16] = tested on: wheat germ agglutinin (Triticum aestivum), Alexa647-labelled; assay: Alexa647-WGA lectin binding to printed small molecules – biochemical, small-molecule microarray, 635/667 nm fluorescence, artefact control for SMM control-protein annotation, profiling panel (AID 1140); conditions: WGA-A647 binding, 635 nm fluorescence, higher = more signal;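 further: score merges 667 nm feature emission with signal to noise over triplicate slides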
[17] = molecular target: Luciferin 4-monooxygenase (Photinus pyralis) (UniProt P08659); assay: inhibition of purified Photinus pyralis luciferase – biochemical, luminescence, purified enzyme, 2006 set, primary screen (AID 1141); conditions: purified firefly luciferase, SteadyGlo luminescence, 30 min; higher = more signal, called active from +8 up or from −8 down;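 further: cell-free assay with purified firefly luciferase at 100 ng per well in PBS; test concentration not given here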
Luciferin 4-monooxygenase (Photinus pyralis), sequence (P08659 whole entry, looked up): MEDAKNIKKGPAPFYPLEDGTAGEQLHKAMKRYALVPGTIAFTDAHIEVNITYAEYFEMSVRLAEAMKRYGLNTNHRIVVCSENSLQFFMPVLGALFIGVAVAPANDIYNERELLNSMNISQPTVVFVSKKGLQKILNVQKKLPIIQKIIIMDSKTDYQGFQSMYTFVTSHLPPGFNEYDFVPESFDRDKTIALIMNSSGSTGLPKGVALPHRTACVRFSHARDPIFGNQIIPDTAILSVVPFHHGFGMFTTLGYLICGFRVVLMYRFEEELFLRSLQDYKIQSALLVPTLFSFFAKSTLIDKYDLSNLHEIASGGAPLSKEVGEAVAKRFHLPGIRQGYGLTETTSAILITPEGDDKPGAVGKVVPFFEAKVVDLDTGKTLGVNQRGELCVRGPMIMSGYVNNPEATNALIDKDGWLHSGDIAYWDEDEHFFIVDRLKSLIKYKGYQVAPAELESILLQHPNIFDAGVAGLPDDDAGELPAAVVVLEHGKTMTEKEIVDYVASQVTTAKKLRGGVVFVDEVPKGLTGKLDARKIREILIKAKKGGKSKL

| Structure (SMILES) | composite z-score (Albumin (Bos taurus)) | composite Z-score [1] | composite z-score [2] | composite z-score [3] | composite z-score [4] | composite z-score [5] | composite z-score [6] | composite z-score (Sam68 (KHDRBS1)) | composite z-score [7] | composite z-score [8] | composite z-score [9] | composite z-score [10] | composite z-score [11] | composite z-score [12] | composite z-score [13] | composite z-score [14] | z-score [15] | composite z-score (Lefty1) | composite z-score [16] | z-score [17] |
| --- | --- | --- | --- | --- | --- | --- | --- | --- | --- | --- | --- | --- | --- | --- | --- | --- | --- | --- | --- | --- |
| CCCCC(=C=CC[C@H](O)c1ccc(CO)o1)CCO | 0.86 | -0.334 (inactive) | -0.0544 | -0.0404 | 0.54 | 0.143 | -0.311 | 0.864 | 0.386 | 0.689 | 0.149 | 0.661 | 0.323 | -0.884 | 0.986 | 0.662 | 0.164 | 0.738 | 0.0416 | -0.783 (inactive) |
| Cc1ccc(S[C@]2(C(=O)NCc3ccccc3)CC(=O)N(Cc3ccccc3C(F)(F)F)[C@@H]2c2ccc(CO)cc2)cc1 | -0.17 | 0.131 (inactive) | -0.413 | 0.0022 | -0.333 | 0.397 | -0.618 | 0.199 | -1.77 | -0.586 | -0.645 | -0.347 | -0.496 | 0.443 | -1.4 | -0.574 | 0.802 | -1.51 | -0.212 | -0.0819 (inactive) |
| C=CCN1C(=O)[C@]2(O[C@H](CCn3cc([C@H](O)c4ccccc4)nn3)[C@@H]([Si](C)(C)c3ccc(OC)cc3)[C@@H]2C)c2cc(NC(=O)c3ccc(OC)cc3)ccc21 | 0.55 | 0.24 (inactive) | -0.0362 | -0.135 | 0.015 | 1.02 | -0.182 | 0.867 | 0.334 | 0.543 | 0.66 | 0.499 | 0.748 | 0.0903 | 1.23 | 0.307 | 0.997 | 0.794 | 0.422 | -1.16 (inactive) |
| O=C(NC1CC1)[C@@H]1c2ccccc2C(=O)N(Cc2cc(C(F)(F)F)cc(C(F)(F)F)c2)[C@H]1c1ccc(CO)cc1 | -0.148 | -0.563 (inactive) | -0.352 | -0.102 | 0.679 | 1.29 | 0.174 | 0.157 | -0.936 | 0.321 | 0.399 | 0.228 | 0.052 | 0.427 | 0.755 | 0.0292 | -0.197 | -0.291 | 0.416 | -0.423 (inactive) |
| COCCCNC(=O)[C@@]1(CCS(=O)(=O)c2ccccc2)COC(c2ccc(OCCCO)cc2)=N1 | 0.595 | 0.197 (inactive) | 0.567 | 0.0551 | 0.919 | 3.36 | 0.706 | 1.14 | -0.804 | 0.945 | 3.75 | 0.92 | 0.394 | 1.02 | 1.31 | 0.194 | 0.206 | -0.0951 | 1.59 | -0.0482 (inactive) |
| COc1ccc([Si](C)(C)[C@@H]2[C@@H](CC(=O)N3CCC[C@H]3CO)O[C@]3(C(=O)N(Cc4cccc(N5CCCCC5=O)c4)c4ccccc43)[C@H]2C)cc1 | -0.101 | 1.39 (inactive) | -0.0098 | -0.127 | 0.583 | 1.97 | 0.433 | 1.07 | 0.781 | 1.11 | 2.54 | 1.03 | 0.0576 | 0.641 | 0.767 | 0.473 | 0.218 | 1.23 | 0.307 | -1.86 (inactive) |
| COC(=O)[C@H](Cc1ccc(O)cc1)N[C@@H](/C=C/C1CC1)[C@H](O)Cc1ccccc1 | -0.394 | -0.414 (inactive) | -0.127 | -0.172 | -0.231 | -0.635 | -0.125 | 0.0476 | 0.202 | -0.407 | 0.257 | -0.506 | -0.408 | -0.785 | 0.156 | 0.0843 | 0.091 | 0.389 | -0.185 | 0.209 (inactive) |
| C=CCNC(=O)[C@@H]1[C@H]2C(=O)O[C@H](c3ccccc3)[C@H](c3ccccc3)N2[C@H](c2ccc(OCCO)cc2)[C@@]12C(=O)Nc1ccc(C#CC3(O)CCCCCC3)cc12 | 0.692 | -0.058 (inactive) | 0.13 | -0.11 | 0.42 | 1.86 | 0.637 | 1.3 | 0.253 | 1.19 | 2.64 | 1.18 | 0.245 | 0.891 | 1.34 | 0.755 | -1.21 | 0.497 | 1.04 | -0.467 (inactive) |
| O=C1C2C=CC(C(O)c3cccs3)N(Nc3ccc([N+](=O)[O-])cc3)C2C(=O)N1c1ccccc1 (stereo not given) | 0.523 | -0.506 (inactive) | 0.0105 | -0.0694 | 0.759 | 2.08 | 0.218 | 0.909 | 0.0721 | 0.585 | 0.482 | 1.11 | 0.894 | 0.697 | 0.337 | -0.105 | -0.908 | -0.457 | 0.844 | 1.1 (inactive) |
| CCOC(=O)C1=CC[C@@H](c2ccccc2)N(S(=O)(=O)c2ccc(C)cc2)[C@H]1c1ccccc1I | 0.856 | 0.008 (inactive) | 1.02 | -0.0226 | 0.649 | 0.842 | 0.748 | 0.875 | -0.131 | 1.01 | 1.5 | 1.21 | 0.475 | 0.995 | 0.923 | 0.184 | 1.27 | -0.163 | 1.01 | 1.55 (inactive) |
| O=C1C[C@@](C(=O)O)(c2ccc([N+](=O)[O-])cc2)[C@@H](c2ccc(CO)cc2)N1C1CCCCC1 | 0.88 | 0.628 (inactive) | 0.204 | -0.0029 | 0.508 | 2.02 | 0.281 | 1.34 | 0.0583 | 1.05 | 1.82 | 1.23 | 0.54 | 0.953 | 1.01 | 0.26 | 0.57 | 0.312 | 0.92 | -1.81 (inactive) |
